Screens (PubChem BioAssay)
This is a sample that favours compounds with a hit; in the whole collection about 2.9% have one here.
TSHR antag – Antagonists of the Thyroid Stimulating Hormone Receptor: HTS campaign | Thyrotropin receptor (Homo sapiens), P16473 | TSHR-expressing cells, TSH-stimulated cAMP HTRF, 2 h; stronger effect = lower value | activity change, negative = inhibition, % at 11.5 µM | actives 0.2% (n = 330,000);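 active = activity change below a set negative limit, meaning inhibition stronger than a set level, cut at about -70% in these data; inconclusive = activity change between two set negative limits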
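Freshly harvested TSHR cells receive pin-tooled compound, then EC80 TSH at 4nM final. After 2 hours at 37 deg C, antibody in lysis buffer and cAMP-d2 are added; 30 minutes at ambient temperature precede the HTRF read.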
D3 antag – qHTS of D3 Dopamine Receptor Antagonist: qHTS; actives 2.5% (n = 360,000); max response, negative = inhibition, %; D3R cells, DiscoveRx beta-arrestin luminescence, antagonist mode; stronger effect = lower value; D(3) dopamine receptor (Homo sapiens), P35462; in the data active = max response below about -50%; inconclusive = no clear call, values can overlap the other calls
Target sequence (P35462 whole entry, looked up): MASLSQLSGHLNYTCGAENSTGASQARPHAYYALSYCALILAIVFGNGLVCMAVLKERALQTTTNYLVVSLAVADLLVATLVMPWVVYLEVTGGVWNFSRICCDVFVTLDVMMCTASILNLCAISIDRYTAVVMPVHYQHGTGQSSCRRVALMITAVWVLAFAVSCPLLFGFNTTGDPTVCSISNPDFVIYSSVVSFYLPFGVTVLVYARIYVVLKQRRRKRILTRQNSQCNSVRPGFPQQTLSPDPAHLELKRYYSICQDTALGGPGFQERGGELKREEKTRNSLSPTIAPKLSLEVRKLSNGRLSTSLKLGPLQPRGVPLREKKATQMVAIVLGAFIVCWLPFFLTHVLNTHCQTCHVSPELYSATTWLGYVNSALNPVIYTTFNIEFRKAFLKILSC
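Cells plated overnight at 1500 cells/well, then exposed to library compounds with dopamine controls for 90 minutes at 37 degrees C. DiscoveRx reagent added for 30–60 minutes at room temperature; luminescence read, quantitative HTS format.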
DRD3 agonist – qHTS of D3 Dopamine Receptor Agonist: qHTS | D(3) dopamine receptor (Homo sapiens), P35462 | D3R DiscoveRx beta-arrestin cells, luminescence, 90 min | max activation, % | actives 0.58% (n = 410,000); in the data active = max activation above about 30%
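Agonist-mode cell screen: cells plated at 1500/well and incubated overnight at 37 °C, then exposed to library compounds for 90 min at 37 °C. Detection reagent was added for 30–60 min at room temperature, and luminescence was read.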
B2AR arrestin – qHTS assay of beta-arrestin-biased ligands of beta2-adrenergic receptor; beta-arrestin recruitment to beta2AR, cell-based reporter; AID 492947, 2010; Potency, µM (highest dose often 46.1 µM), actives largely listed as activators; actives 0.02% (n = 330,000); active = well fitted activation curve with a large enough effect; inconclusive = small, poorly fitted or top-dose-only effect; also: nearly all actives have a fitted effect of over 65% in size
Numbers stand for hits; i = inactive; ? = inconclusive; nt = not tested or not shown; ! = not active in a repeat; [ ] = remark or other dose.

SMILES | TSHR antag | D3 antag | DRD3 agonist | B2AR arrestin
COc1ccc(/C=C/C(=O)Nc2sc3c(c2C(N)=O)CCC(C)C3)cc1OC (stereo not given) | nt | nt | 37 | nt
COCCNCCCOc1ccc(Br)cc1Cl | i | -78 | i | i
CCc1ccc2c(c1)C1(NN=C(c3ccc(C)cc3)S1)C(=O)N2 (stereo not given) | i | -94 | i | i
CCN(CC)CCNC(=O)c1cc([N+](=O)[O-])c(N(C)C)cc1OC | i | -92.7 | i | i
CCCCCCCNC(=O)COc1ccc2c(c1)C(=O)CC(C)(C)O2 | i | i | i | i
O=C(COc1ccccc1F)Nc1ccc(OCc2cc(=O)n3ccccc3n2)cc1 | nt | nt | i | nt
COc1cc(OC)cc(-c2ncc3ccccn23)c1 | i | -58 | i | i
CCN(CC)CCNC(=O)c1ccc(Cl)c(S(=O)(=O)Nc2ccc(Cl)cc2)c1 | i | -56 | i | i
O=C(Nc1c2c(nn1-c1ccccc1)CS(=O)C2)c1ccc(S(=O)(=O)N2CCOCC2)cc1 (stereo not given) | i | i | i | i
O=C(CN(c1ccccc1)S(=O)(=O)c1ccccc1)N1CCN(Cc2ccc3c(c2)OCO3)CC1 | i | -67 | i | i
CC(=O)c1ccc(OCC(O)CN2CCN(c3ccc(F)cc3)CC2)cc1 (stereo not given) | i | ? | i | i
CCC(C)c1ccc(NC(=S)Nc2ccc(OC)c(OC)c2)cc1 (stereo not given) | i | ? | i | i
O=C(NCCCN1CCOCC1)c1ccc2c(c1)N(Cc1ccc(Cl)cc1)C(=O)c1ccccc1S2=O (stereo not given) | -97.3 | i | i | i
COC(=O)Sc1nc(N2CCOCC2)c2c(c1C#N)CC(C)(C)OC2 | i | -56.5 | i | i
CC(C)CNc1nc(NC(C)(C)C)nc(Oc2ccc(=O)n(-c3ccccc3)n2)n1 | nt | nt | i | nt
COc1ccc2c3c(c(=O)oc2c1)C1O[C@](CCCCN2C(=O)c4ccccc4C2=O)(Cc2cc(OC)c(OC)cc21)O3 | nt | nt | nt | i[9.22 µM]
CCOC(=O)NNc1ccc(N(CC)CC(C)O)nn1 (stereo not given) | nt | nt | i | nt
COc1ccccc1N1CCN(CCC(=O)Nc2cccc(F)c2)CC1 | nt | -111 | i | nt
Cc1nn(-c2cc(N3CCCC3)ccc2[N+](=O)[O-])c(=O)c2ccccc12 | i | -59 | i | i
Clc1ccc(SCc2cc(N3CCOCC3)nc(-c3ccccn3)n2)cc1 | i | -53 | i | i
CCc1cccc(C)c1NC(=O)C1CCN(c2nnc(C)c3c(C)n(-c4ccccc4)nc23)CC1 | nt | nt | i | nt
CCOC(=O)c1nnc2cc(-c3ccccc3)nn2c1C | i | -73.9 | i | i
O=c1c(Br)ccc(Br)cc1Br | nt | -114 | i | nt
COc1ccc(-n2nc(C(=O)Nc3ccccc3OC)c3c4ccccc4n(C)c3c2=O)cc1Cl | nt | nt | i | nt
CCOC(=O)c1c(S(=O)(=O)N2CCC(C(=O)Nc3cccc(C#N)c3)CC2)c(C)n(C)c1C | nt | nt | i | nt
SMILES | TSHR antag | D3 antag | DRD3 agonist | B2AR arrestin
Cc1nnc(N2CCN(C(=O)NC(C)C)CC2)c2nn(-c3ccccc3)c(C)c12 | nt | nt | i | nt
CCN(CC)CCOC(=O)c1ccc(Cl)cc1 | i | -83.1 | i | i
CCOc1ccc2nc(N3C(=O)CNC3=S)sc2c1 | i | i | i | 4µM
COC(=O)c1cc(OC)c(OC)cc1NC(=O)Nc1ccc(OC)cc1 | i | i | i | i
COc1ccccc1NC(=S)NC1CCCCCCCCCCC1 | i | -79.4 | i | i
CCc1ccc(NC(=O)CN(c2cccc(C)c2)S(C)(=O)=O)cc1 | i | i | 34 | i
CC1CCCN(CC(O)COc2ccc(-c3ccccc3)cc2)C1 (stereo not given) | i | ? | i | i
COC(=O)N/N=C/c1ccc(OS(=O)(=O)c2ccc(C)cc2)c(OC)c1 | i | i | i | i
COc1ccccc1CN1CCN(Cc2nc(-c3ccc(C)cc3)oc2C)CC1 | i | i | i | i
CC(=O)NCCOc1cccc2ccccc12 | i | i | i | i
COc1ccc(N2CCN(CC(O)COc3ccc4c(c3)CCC4)CC2)cc1 (stereo not given) | i | -79.3 | i | i
Cc1ccc(C)c(N2CCN(CC(=O)Nc3ccc([N+](=O)[O-])cc3C(=O)Nc3ccccc3F)CC2)c1 | i | i | 50 | i
Cc1ccc(-n2nc(C)c3c(C(=O)NCCc4ccccc4)cc(C)nc32)cc1 | nt | nt | i | nt
CCc1noc2nc(C)n(CC(=O)O)c(=O)c12 | nt | nt | i | nt
CCOC(=O)C(=C1Nc2ccccc2N1)n1c(-c2ccco2)nc2ccccc21 | nt | -54.2 | i | nt
CCNC(=O)c1cc(Cl)ccc1OC | i | i | i | i
Cc1ccc(CN2CCCn3nc(C(=O)NCCc4cccc(C)c4)cc3C2=O)cc1 | nt | nt | i | nt
CCOc1ccc(N(CC(=O)Nc2cccc(F)c2)S(=O)(=O)c2c(C)noc2C)cc1 | i | i | i | i
CCOc1ccc(NC(=O)Cn2c(=O)nc(-c3ccccc3)c3ccccc32)cc1 | nt | nt | i | nt
CCCN(c1ccc(C(C)C)cc1)S(=O)(=O)c1ccc2c(c1)oc(=O)n2CC(=O)OCC | nt | nt | i | nt
Cc1ccc(S(=O)(=O)Nc2cc3c(cc2C)n(C)c(=O)c(=O)n3C)c(C)c1 | nt | nt | i | nt
Cc1ccc2nc3n(c2c1)CCCN3 | i | -58.9 | i | i
COc1cc(/C=C2/N=C(C3CCCCC3)OC2=O)cc(OC)c1OC | i | -69 | i | i
CCOc1ccc(-c2csc(/C(C#N)=C\c3ccc(O)c([N+](=O)[O-])c3)n2)cc1 | -83 | i | i | i
CCN(Cc1ccccc1)C(=O)Cn1c(=O)n(-c2ccc(C)c(C)c2)c(=O)c2c(C)c(C)sc21 | nt | nt | i | nt
SMILES | TSHR antag | D3 antag | DRD3 agonist | B2AR arrestin
COc1ccc(-c2c(C)n([O-])c(C)c(C)[n+]2=O)cc1OC | i | i | i | i
O=C(NC1CCSc2ccccc21)c1ccc([N+](=O)[O-])cc1 (stereo not given) | i | i | i | i
Cc1ccc(NS(=O)(=O)c2ccc(-c3cnc(C4CC4)o3)cc2)cc1N(C)C | nt | nt | i | nt
N=C1SC(CC(=O)Nc2ccccc2[N+](=O)[O-])C(=O)N1c1ccccc1 (stereo not given) | i | -61.7 | i | i
COc1ccc(OCC(O)CN2CCCC2)cc1 (stereo not given) | i | i | i | i
O=C(CN1CCN(c2cccc(Cl)c2)CC1)Nc1ccc([N+](=O)[O-])cc1C(=O)Nc1ccccc1F | i | i | i | i
